Assay results reported in PubChem BioAssay (Tox21).
Records with an inconclusive call do not appear. A number with no mark means an inactive call. The source made the active and inactive calls. Calls follow the shape of the full dose curve. Positions of bridges follow the written chain, without caps; N, C: chain ends. Where a SMILES comes first, the peptide text is derived from it. Non-standard residues stand in square brackets, D forms with d. Residues, ends and D or L forms follow the SMILES beside them. hArg = N=C(N)NCCCC[C@H](N)C(=O)O; Mpa = O=C(O)CCS

Each compound was assayed against Peroxisome proliferator-activated receptor gamma (Homo sapiens) (UniProt P37231) (assay: qHTS assay to identify small molecule antagonists of the peroxisome proliferator-activated receptor gamma (PPARg) signaling pathway (AID 743191; also: nearly all actives have a fitted effect of over 30% in size)). Conditions: HEK293H PPARg-UAS-bla, beta-lactamase ratio, antagonist, 17 h; series mostly up to 62.6 µM.
From the text: U.S. Tox21 Program National Center for Advancing Translational Sciences [NCATS] NIH Chemical Genomics Center [NCGC] U.S. Environmental Protection Agency [EPA] National Institutes of Environmental Health Sciences [NIEHS] National Toxicology Program [NTP] U.S. Food and Drug Administration [FDA] Tox21 Assay Overview: The peroxisome proliferator-activated receptors (PPARs) are lipid-activated transcription factors of the nuclear receptor superfamily with three distinct subtypes namely PPAR alpha, PPAR delta (also called PPAR beta) and PPAR gamma (PPARg). All these subtypes heterodimerize with Retinoid X receptor (RXR) and these heterodimers regulate transcription of various genes. PPAR-gamma receptor (glitazone receptor) is involved in the regulation of glucose and lipid metabolism. To identify the compounds that inhibit PPAR-gamma signaling, GeneBLAzer PPAR gamma UAS-bla HEK293H cell line (Invitrogen, Carlsbad, CA, USA) containing a beta-lactamase reporter gene under control of an Upstream Activator Sequence (UAS) was used to screen the Tox21 compound library.
Tox21 Assay Protocol Summary: PPARg-bla cells were dispensed at 3000 cells/6uL/well in 1536-well black wall/clear bottom plates using a Multidrop Combi (Thermo Fisher Scientific, Waltham, MA) dispenser. After the assay plates were incubated at 37C and 5% CO2 for 5 h, 23 nL of compounds dissolved in DMSO, positive controls or DMSO only was transferred to the assay plate by a Pintool station (Kalypsys, San Diego, CA). The assay plates were incubated at 37C for 17 h. After 1 uL of LiveBLAzerTM B/G FRET substrate was added using a Bioraptr Flying Reagent Dispenser (FRD) workstation (Beckman Coulter, Indianapolis, IN, USA), the plates were incubated at room temperature for 1 h, and fluorescence intensity was measured by an Envision plate reader (PerkinElmer, Shelton, CT).
% is scaled to controls: 0 for no effect and ±100 for the full control effect.

Peroxisome proliferator-activated receptor gamma (Homo sapiens), sequence (P37231 whole entry, looked up): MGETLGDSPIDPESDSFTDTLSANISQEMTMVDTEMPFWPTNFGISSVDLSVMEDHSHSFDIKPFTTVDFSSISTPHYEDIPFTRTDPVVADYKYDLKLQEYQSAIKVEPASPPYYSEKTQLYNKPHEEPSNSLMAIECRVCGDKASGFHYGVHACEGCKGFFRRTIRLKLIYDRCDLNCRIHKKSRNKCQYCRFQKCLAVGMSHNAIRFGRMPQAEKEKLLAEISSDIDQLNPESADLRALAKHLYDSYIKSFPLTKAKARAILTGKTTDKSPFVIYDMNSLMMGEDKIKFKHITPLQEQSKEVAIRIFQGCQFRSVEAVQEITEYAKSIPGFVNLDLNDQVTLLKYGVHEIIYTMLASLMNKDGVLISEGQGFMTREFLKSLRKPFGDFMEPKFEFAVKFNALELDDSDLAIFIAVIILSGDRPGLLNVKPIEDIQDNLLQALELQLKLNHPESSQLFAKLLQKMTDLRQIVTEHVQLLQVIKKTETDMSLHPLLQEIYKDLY

SMILES | outcome | ratio activity, negative = inhibition
CN(C)CCCO[C@@H]1[C@H]2OC(C)(C)O[C@H]2O[C@@H]1C(O)CO (stereo not given in full) | inactive | –
Cc1ccc(C)c([N+](=O)[O-])c1 | inactive | –
CC(=O)CCC1=C(C)CCCC1(C)C | inactive | –
CN(C)CCN(C)CCO | inactive | –
CCCC(CC)c1ccccc1 (stereo not given) | inactive | –
CCC(C)C(C)=O (stereo not given) | inactive | –
Cc1c(N)cccc1Cl | inactive | –
CCCC(=O)OC/C=C(\C)CCC=C(C)C | inactive | –
C=CCN1C[C@H](C(=O)N(CCCN(C)C)C(=O)NCC)C[C@@H]2c3cccc4[nH]cc(c34)C[C@H]21 | inactive | –
NC(=O)[C@@H]1CSSCCC(=O)N[C@@H](CCCCN=C(N)N)C(=O)NCC(=O)N[C@@H](CC(=O)O)C(=O)N[C@@H](Cc2c[nH]c3ccccc23)C(=O)N2CCC[C@H]2C(=O)N1 ([Mpa][hArg]GDWPC-NH2; disulfide 1-7) | inactive | –
CCC(=O)c1c(O)cc(O)cc1O | inactive | –
CCC(=O)CC | inactive | –
CCO | inactive | –
CC(O)COC(C)(C)C (stereo not given) | inactive | –
CCCCCCCCCCCCCCC(=O)NC(CO)CCCCCCCCCCCCCC (stereo not given) | inactive | –
CC(=O)O[C@@H]1CC2CCC1(C)C2(C)C (stereo not given in full) | inactive | –
C=CCCCC | inactive | –
CO[Si](CCCn1c(=O)n(CCC[Si](OC)(OC)OC)c(=O)n(CCC[Si](OC)(OC)OC)c1=O)(OC)OC | inactive | –
C/C=C(\C)C(C)=O | inactive | –
CC(C)c1ccc(C=O)cc1 | inactive | –

SMILES | outcome | ratio activity, negative = inhibition
CC12CCC(C1)C(C)(C)C2O (stereo not given) | inactive | –
COC(C)(OC)OC | inactive | –
OC1(c2ccc(Cl)cc2)CCNCC1 | inactive | –
CC(C)=CCC[C@@](C)(O)[C@H]1CC=C(C)CC1 | inactive | –
CC(=O)N[C@@H](CO)C(=O)N[C@@H](CC(=O)O)C(=O)N[C@@H](CCCCN)C(=O)N1CCC[C@H]1C(=O)O (Ac-SDKP-OH) | inactive | –
O=S(=O)(O)c1ccc2c(N=Nc3ccc(S(=O)(=O)O)c4ccccc34)c(O)c(S(=O)(=O)O)cc2c1 | – | -16.6% [at 5.95 µM]
C#CCN[C@@H]1CCc2ccccc21 | inactive | –
O=C1NC(c2ccccc2)(c2ccccc2)C(=O)N1COP(=O)(O)O | inactive | –
CC(S)C(C)S (stereo not given) | inactive | –
C=CC(=O)OCC1CCCO1 (stereo not given) | inactive | –
Cc1c(NC(=O)c2cccnc2)c(=O)n(-c2ccccc2)n1C | inactive | –
CC1=C(C(=O)O)N2C(=O)[C@@H](NC(=O)[C@H](N)C3=CCC=CC3)[C@H]2SC1 | inactive | –
COC(=O)c1cc(Cl)cc(Cl)c1 | inactive | –
CCCCCC(C)O (stereo not given) | inactive | –
CCCSSCCC | inactive | –
O=C(Cn1ccnc1[N+](=O)[O-])NCc1ccccc1 | inactive | –
O=C=NCC1CCCC(CN=C=O)C1 (stereo not given) | inactive | –
O/N=C/C=N/O | inactive | –
O=C(O)CNC(=O)CNC(=O)CNC(=O)CSC(=O)c1ccccc1 | inactive | –
CC1(C)[C@H]2CC[C@](C)(C2)[C@H]1O | inactive | –
